Results filed as inconclusive are left out. Active and inactive are the calls of the source. How the source made its calls, unless noted: active means hit-call score of the fitted dose curve at least 0.9, where 1 is the maximum; inactive means score below 0.9.
Assays:
[1] = target: Paired box protein Pax-6 (Homo sapiens) (UniProt P26367); assay: ATG_Pax6_CIS: Attagene CIS-FACTORIAL HepG2 Assay for human Paired Box 6 (PAX6) (AID 2282956); conditions: HepG2 CIS-FACTORIAL PAX6 reporter transcription, RNA readout; actives raise or lower the signal
Outline: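 DMSO-referenced bidirectional fits of reporter mRNA fluorescence; HepG2 with transient cis-promoter MRTUs, 24 h post-dose, RT-PCR plus capillary electrophoresis detection.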

[2] = ATG_PPRE_CIS: Attagene CIS-FACTORIAL HepG2 Assay for human Peroxisome Proliferator-activated Response Element (PPRE) (AID 2282958); conditions: HepG2 PPRE cis-element reporter, Attagene transcription factor profiling; actives raise or lower the signal
Outline: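 Measured endpoint: PPRE-controlled reporter mRNA, detected by RT-PCR and capillary electrophoresis fluorescence, from transiently transfected HepG2 cells 24 h after dosing. Curves fitted in both directions using DMSO baseline.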

[3] = ATG_Sox_CIS: Attagene CIS-FACTORIAL HepG2 Assay for human SRY-box transcription factor (SOX) (AID 2282960); conditions: HepG2 Attagene cis-factorial SOX reporter, mRNA; actives raise or lower the signal
Outline: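 Gain- or loss-of-signal endpoint, fitted bidirectionally with DMSO as negative control. Based on reporter mRNA from transfected HepG2 cells harvested 24 h post-treatment and quantified via RT-PCR and capillary electrophoresis.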

[4] = ATG_SREBP_CIS: Attagene CIS-FACTORIAL HepG2 Assay for human Sterol Regulatory Element Binding (SREBP) (AID 2282962); conditions: HepG2 Attagene cis-factorial SREBP reporter, mRNA; actives raise or lower the signal
Outline: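 In this cis-format assay, HepG2 liver cells express reporters controlled by promoter elements responsive to native transcription factors. Exposure lasts 24 h; reporter mRNA fluorescence from capillary electrophoresis gives the signal, fitted bidirectionally against DMSO.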

[5] = ATG_TA_CIS: Attagene CIS-FACTORIAL HepG2 Assay for human TA Basal Promoter (AID 2282964); conditions: HepG2 Attagene CIS-factorial TA basal promoter reporter; actives raise or lower the signal
Outline: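 Fluorescence from labelled RT-PCR reporter fragments, separated by capillary electrophoresis, gives the signal. Cells: HepG2 transiently carrying multiple reporter units, 24 h chemical dosing. Gain or loss relative to DMSO.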

[6] = ATG_TCF_b_cat_CIS: Attagene CIS-FACTORIAL HepG2 Assay for human T-Cell-Factor with beta-catenin (TCF/b-cat) (AID 2282965); conditions: HepG2 TCF/beta-catenin cis-reporter transcription, actives raise or lower the signal
Outline: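 HepG2, transient MRTU transfection, cis-element-driven reporters (endogenous TFs). 24 h compound exposure. Readout: reporter mRNA by RT-PCR + 6-FAM primer extension, HpaI digest, capillary electrophoresis. Gain/loss fit vs DMSO baseline.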

[7] = ATG_TAL_CIS: Attagene CIS-FACTORIAL HepG2 Assay for human TAL Basal Promoter (AID 2282966); conditions: HepG2 Attagene cis-factorial TAL promoter reporter; actives raise or lower the signal;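 further: background control endpoint measuring basal TAL promoter reporter mRNA not a specific factor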
Outline: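 Transiently transfected HepG2 (cis-regulated reporter units), 24 h treatment, mRNA read by fluorescent CE after RT-PCR; bidirectional fit, DMSO baseline.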

[8] = ATG_VDRE_CIS: Attagene CIS-FACTORIAL HepG2 Assay for human Vitamin D Receptor Element (VDRE) (AID 2282968); conditions: HepG2 VDRE cis-reporter transcription, actives raise or lower the signal
Outline: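 Compounds were applied for 24 h to HepG2 cells transfected with promoter-regulated reporter units. Total RNA was reverse-transcribed, and reporter amplicons were fluorescently labelled and sized by capillary electrophoresis.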

[9] = target: Estrogen receptor (Homo sapiens) (UniProt P03372); assay: ATG_ERa_TRANS: Attagene TRANS-FACTORIAL HepG2 Assay for human Estrogen Receptor alpha (ERa) (AID 2282970; active means hit-call score of the fitted dose curve at least 0.9, where 1 is the maximum); conditions: HepG2 Attagene TRANS ERa GAL4 reporter, mRNA
Outline: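 One of 30 multiplexed endpoints from a HepG2 TRANS system, this one reports ERa-Gal4-driven reporter mRNA. Transcripts were quantified 24 hours post-dosing by fluorescent RT-PCR and capillary electrophoresis, with activity scored as induction over DMSO.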

[10] = target: Steroid hormone receptor ERR1 (Homo sapiens) (UniProt P11474); assay: ATG_ERRa_TRANS: Attagene TRANS-FACTORIAL HepG2 Assay for human Estrogen-Related Receptor alpha (ERRa) (AID 2282971; active means hit-call score of the fitted dose curve at least 0.9, where 1 is the maximum); conditions: HepG2 Attagene TRANS reporter, ERRa transactivation
Outline: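 HepG2 cells transiently transfected with multiplexed GAL4-UAS reporter units reading chimeric ERRa-Gal4 activity; 24 h compound exposure. Reporter mRNA measured by RT-PCR, 6-FAM labelling, HpaI digest and capillary electrophoresis; gain of signal fitted versus DMSO baseline.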

[11] = target: X-box-binding protein 1 (Homo sapiens) (UniProt P17861); assay: ATG_Xbp1_CIS: Attagene CIS-FACTORIAL HepG2 Assay for human X-box Binding Protein 1 (XBP1) (AID 2282972); conditions: HepG2 XBP1 cis-element reporter, Attagene multiplex; actives raise or lower the signal
Outline: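 Changes in reporter transcript abundance, read by RT-PCR and capillary electrophoresis, reflect endogenous transcription factor activity. Transfected HepG2 cells received compound for 24 hours; DMSO defined baseline for bidirectional analysis.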

[12] = ATG_M_19_TRANS: Attagene TRANS-FACTORIAL HepG2 Assay for M19 Transcription Factor (Internal Marker) (AID 2282974; active means hit-call score of the fitted dose curve at least 0.9, where 1 is the maximum); conditions: HepG2 Attagene TRANS-FACTORIAL M19 internal marker reporter
Outline: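 Using RT-PCR and capillary electrophoresis, reporter mRNA from transiently transfected human HepG2 cells was quantified following 24 h exposure; activity was fitted in the positive direction against DMSO.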

[13] = ATG_GAL4_TRANS: Attagene TRANS-FACTORIAL HepG2 Assay for GAL4 (Internal Marker) (AID 2282976; active means hit-call score of the fitted dose curve at least 0.9, where 1 is the maximum); conditions: HepG2 Attagene TRANS GAL4 internal marker reporter
Outline: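 HepG2 cells transiently transfected with multiplexed GAL4-UAS reporter constructs were dosed for 24 h. Reporter mRNA was measured by RT-PCR, 6-FAM primer extension, HpaI digestion and capillary electrophoresis, and gain of signal was fitted relative to DMSO.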

[14] = target: Signal transducer and activator of transcription 3 (Homo sapiens) (UniProt P40763); assay: ATG_STAT3_CIS: Attagene CIS-FACTORIAL HepG2 Assay for human Signal Transducer and Activator of Transcription 3 (STAT3) (AID 2282963); conditions: HepG2, Attagene cis-factorial STAT3 reporter transcription; actives raise or lower the signal
Outline: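 Fluorescence intensity of 6-FAM-labelled reporter fragments, separated by capillary electrophoresis after RT-PCR, gave the signal. Cells were HepG2 transfected with cis-element reporter units and treated 24 h; fitting was bidirectional relative to DMSO.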

[15] = ATG_TGFb_CIS: Attagene CIS-FACTORIAL HepG2 Assay for human Transforming Growth Factor (TGF) (AID 2282967); conditions: HepG2 Attagene CIS TGFb reporter, mRNA transcription; actives raise or lower the signal
Outline: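 Bidirectional fitting relative to DMSO gave the endpoint. Underlying data: reporter mRNA from HepG2 cells carrying transiently transfected cis-regulated reporter constructs, harvested 24 h after dosing and analyzed by RT-PCR and capillary electrophoresis.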

[16] = target: Nuclear receptor subfamily 1 group I member 3 (Homo sapiens) (UniProt Q14994); assay: ATG_CAR_TRANS: Attagene TRANS-FACTORIAL HepG2 Assay for human Constitutive Androstane Receptor (CAR) (AID 2282969; active means hit-call score of the fitted dose curve at least 0.9, where 1 is the maximum;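 further: activators raise reporter mRNA above DMSO so AC50 marks induction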); conditions: HepG2 Attagene TRANS-FACTORIAL CAR reporter
Outline: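 Transiently transfected HepG2, multiplex TRANS reporters (CAR-Gal4 chimera driving GAL4-UAS reporter). 24 h dosing. Readout: reporter transcript by RT-PCR + capillary electrophoresis, fluorescence intensity; positive direction vs DMSO.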

[17] = target: Estrogen-related receptor gamma (Homo sapiens) (UniProt P62508); assay: ATG_ERRg_TRANS: Attagene TRANS-FACTORIAL HepG2 Assay for human Estrogen-Related Receptor gamma (ERRg) (AID 2282977; active means hit-call score of the fitted dose curve at least 0.9, where 1 is the maximum;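 further: hits increase reporter signal over DMSO so potencies reflect activators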); conditions: HepG2 Attagene TRANS reporter, ERRg transactivation
Outline: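 Exogenous NR-Gal4 chimera activity measured as reporter transcript induction after 24 h in transiently transfected HepG2 cells. RNA reverse-transcribed, PCR-amplified, 6-FAM-labelled and resolved by capillary electrophoresis; increase over DMSO baseline.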

[18] = ATG_RORE_CIS: Attagene CIS-FACTORIAL HepG2 Assay for human RAR-related Orphan Receptor Element (RORE) (AID 2282959); conditions: HepG2 Attagene cis-factorial RORE reporter, mRNA; actives raise or lower the signal
Outline: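 Transiently transfected HepG2 reporter cells were treated 24 h. Reporter transcripts were detected by RT-PCR and capillary electrophoresis, with bidirectional fitting against DMSO.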

[19] = target: Transcription factor Sp1 (Homo sapiens) (UniProt P08047); assay: ATG_Sp1_CIS: Attagene CIS-FACTORIAL HepG2 Assay for human Specificity Protein 1 (Sp1) (AID 2282961); conditions: HepG2 Sp1 cis-reporter transcription, actives raise or lower the signal
Outline: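 Endpoint reflects endogenous Sp1 transcriptional activity, not an exogenous fusion protein: HepG2 cells with transfected cis-regulated reporters, 24 h dosing, RT-PCR/capillary electrophoresis mRNA read-out, DMSO-normalised bidirectional fit.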

Measured: AC50

Sequence of X-box-binding protein 1 (Homo sapiens) (P17861 whole entry, looked up): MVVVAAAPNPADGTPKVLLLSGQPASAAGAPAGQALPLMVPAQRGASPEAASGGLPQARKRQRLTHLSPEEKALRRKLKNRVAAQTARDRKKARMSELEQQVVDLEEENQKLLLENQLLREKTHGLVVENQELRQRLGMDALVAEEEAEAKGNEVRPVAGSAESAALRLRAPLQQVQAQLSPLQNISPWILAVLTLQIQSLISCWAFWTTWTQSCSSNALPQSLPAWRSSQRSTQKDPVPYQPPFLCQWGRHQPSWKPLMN
Sequence of Transcription factor Sp1 (Homo sapiens) (P08047 whole entry, looked up, the tested form may be a part): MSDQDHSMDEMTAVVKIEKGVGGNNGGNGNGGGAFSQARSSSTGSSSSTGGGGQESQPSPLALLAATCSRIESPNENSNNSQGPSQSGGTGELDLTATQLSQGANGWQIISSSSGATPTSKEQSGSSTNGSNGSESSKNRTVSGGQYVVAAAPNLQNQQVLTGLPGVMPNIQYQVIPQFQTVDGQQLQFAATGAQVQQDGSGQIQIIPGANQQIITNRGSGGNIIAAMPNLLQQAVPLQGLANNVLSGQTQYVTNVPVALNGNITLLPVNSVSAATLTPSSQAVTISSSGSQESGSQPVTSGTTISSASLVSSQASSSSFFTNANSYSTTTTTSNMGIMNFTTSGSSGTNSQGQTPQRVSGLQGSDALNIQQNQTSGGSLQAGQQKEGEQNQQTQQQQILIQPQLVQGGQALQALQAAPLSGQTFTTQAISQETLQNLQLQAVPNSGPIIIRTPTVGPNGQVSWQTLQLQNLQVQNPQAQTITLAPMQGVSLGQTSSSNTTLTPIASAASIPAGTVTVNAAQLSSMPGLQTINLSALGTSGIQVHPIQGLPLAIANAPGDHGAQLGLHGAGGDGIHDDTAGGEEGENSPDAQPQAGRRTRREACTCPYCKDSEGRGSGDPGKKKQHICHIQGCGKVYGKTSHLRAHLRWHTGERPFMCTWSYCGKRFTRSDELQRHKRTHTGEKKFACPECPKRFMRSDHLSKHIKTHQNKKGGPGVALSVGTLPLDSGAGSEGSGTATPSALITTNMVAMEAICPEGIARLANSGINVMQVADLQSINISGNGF
Sequence of Estrogen receptor (Homo sapiens) (P03372 whole entry, looked up, the tested form may be a part): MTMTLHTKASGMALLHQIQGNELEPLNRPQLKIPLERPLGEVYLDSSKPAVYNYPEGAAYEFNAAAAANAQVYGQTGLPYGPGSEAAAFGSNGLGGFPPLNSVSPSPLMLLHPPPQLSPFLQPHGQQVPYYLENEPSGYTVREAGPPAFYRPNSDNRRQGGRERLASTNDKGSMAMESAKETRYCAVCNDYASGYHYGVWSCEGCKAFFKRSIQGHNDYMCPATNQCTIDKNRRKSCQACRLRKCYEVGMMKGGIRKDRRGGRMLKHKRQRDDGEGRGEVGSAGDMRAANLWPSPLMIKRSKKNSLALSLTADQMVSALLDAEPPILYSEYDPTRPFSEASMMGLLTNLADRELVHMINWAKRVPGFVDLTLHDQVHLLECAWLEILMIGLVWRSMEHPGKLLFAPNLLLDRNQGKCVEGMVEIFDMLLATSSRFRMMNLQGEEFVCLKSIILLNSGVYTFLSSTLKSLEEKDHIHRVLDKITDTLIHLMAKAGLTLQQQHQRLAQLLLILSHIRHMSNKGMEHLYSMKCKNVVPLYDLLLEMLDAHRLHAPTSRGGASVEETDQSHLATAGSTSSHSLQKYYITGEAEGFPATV
Sequence of Nuclear receptor subfamily 1 group I member 3 (Homo sapiens) (Q14994 whole entry, looked up, the tested form may be a part): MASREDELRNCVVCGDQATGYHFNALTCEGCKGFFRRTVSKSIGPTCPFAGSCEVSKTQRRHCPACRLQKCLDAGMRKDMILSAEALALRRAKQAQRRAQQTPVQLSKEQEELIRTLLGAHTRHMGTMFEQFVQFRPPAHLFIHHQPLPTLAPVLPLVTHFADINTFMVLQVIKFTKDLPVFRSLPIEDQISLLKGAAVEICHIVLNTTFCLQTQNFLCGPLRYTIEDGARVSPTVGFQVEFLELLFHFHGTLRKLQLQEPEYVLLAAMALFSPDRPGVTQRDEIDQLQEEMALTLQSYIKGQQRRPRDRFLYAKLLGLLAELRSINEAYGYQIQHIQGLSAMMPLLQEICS
Sequence of Signal transducer and activator of transcription 3 (Homo sapiens) (P40763 whole entry, looked up, the tested form may be a part): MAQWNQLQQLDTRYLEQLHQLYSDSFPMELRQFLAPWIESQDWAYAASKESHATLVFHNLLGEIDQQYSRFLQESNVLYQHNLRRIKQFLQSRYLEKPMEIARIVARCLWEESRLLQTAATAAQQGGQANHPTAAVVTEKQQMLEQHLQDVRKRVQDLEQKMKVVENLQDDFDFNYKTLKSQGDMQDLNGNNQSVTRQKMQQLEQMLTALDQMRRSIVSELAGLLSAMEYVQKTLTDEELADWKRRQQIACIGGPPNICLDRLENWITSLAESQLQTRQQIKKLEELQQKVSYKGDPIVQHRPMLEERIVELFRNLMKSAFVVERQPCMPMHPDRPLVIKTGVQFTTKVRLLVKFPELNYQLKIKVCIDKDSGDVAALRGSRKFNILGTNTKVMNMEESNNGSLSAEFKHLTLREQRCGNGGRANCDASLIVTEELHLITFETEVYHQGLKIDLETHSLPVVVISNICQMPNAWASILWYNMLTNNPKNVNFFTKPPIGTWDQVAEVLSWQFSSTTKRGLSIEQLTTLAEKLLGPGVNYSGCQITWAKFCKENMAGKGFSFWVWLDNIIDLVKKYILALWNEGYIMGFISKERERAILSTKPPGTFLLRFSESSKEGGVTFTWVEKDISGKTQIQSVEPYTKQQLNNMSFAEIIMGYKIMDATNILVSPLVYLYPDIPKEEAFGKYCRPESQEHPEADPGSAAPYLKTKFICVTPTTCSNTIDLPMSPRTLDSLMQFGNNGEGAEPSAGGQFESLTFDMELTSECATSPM
Sequence of Paired box protein Pax-6 (Homo sapiens) (P26367 whole entry, looked up): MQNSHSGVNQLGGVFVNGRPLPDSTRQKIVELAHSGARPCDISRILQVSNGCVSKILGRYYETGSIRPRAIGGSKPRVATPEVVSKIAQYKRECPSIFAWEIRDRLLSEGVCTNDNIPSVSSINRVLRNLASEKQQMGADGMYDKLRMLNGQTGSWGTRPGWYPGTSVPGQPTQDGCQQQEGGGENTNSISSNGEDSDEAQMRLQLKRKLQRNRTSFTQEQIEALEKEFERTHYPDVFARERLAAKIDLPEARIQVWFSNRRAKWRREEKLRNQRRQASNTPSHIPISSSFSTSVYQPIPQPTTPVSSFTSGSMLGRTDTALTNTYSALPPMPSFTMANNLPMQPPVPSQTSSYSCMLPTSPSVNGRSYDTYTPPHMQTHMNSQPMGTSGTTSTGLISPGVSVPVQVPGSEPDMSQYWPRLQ
Sequence of Steroid hormone receptor ERR1 (Homo sapiens) (P11474 whole entry, looked up, the tested form may be a part): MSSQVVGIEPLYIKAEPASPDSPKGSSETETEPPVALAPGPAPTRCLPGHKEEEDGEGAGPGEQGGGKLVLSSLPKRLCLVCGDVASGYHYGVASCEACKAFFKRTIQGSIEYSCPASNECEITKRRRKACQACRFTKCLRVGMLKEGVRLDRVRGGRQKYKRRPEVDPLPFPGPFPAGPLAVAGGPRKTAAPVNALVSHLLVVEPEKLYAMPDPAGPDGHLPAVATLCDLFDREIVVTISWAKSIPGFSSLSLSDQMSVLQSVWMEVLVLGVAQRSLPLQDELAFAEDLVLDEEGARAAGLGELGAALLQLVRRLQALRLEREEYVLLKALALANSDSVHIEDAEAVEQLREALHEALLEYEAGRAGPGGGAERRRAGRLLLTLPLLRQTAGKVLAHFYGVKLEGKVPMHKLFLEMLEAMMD
Sequence of Estrogen-related receptor gamma (Homo sapiens) (P62508 whole entry, looked up, the tested form may be a part): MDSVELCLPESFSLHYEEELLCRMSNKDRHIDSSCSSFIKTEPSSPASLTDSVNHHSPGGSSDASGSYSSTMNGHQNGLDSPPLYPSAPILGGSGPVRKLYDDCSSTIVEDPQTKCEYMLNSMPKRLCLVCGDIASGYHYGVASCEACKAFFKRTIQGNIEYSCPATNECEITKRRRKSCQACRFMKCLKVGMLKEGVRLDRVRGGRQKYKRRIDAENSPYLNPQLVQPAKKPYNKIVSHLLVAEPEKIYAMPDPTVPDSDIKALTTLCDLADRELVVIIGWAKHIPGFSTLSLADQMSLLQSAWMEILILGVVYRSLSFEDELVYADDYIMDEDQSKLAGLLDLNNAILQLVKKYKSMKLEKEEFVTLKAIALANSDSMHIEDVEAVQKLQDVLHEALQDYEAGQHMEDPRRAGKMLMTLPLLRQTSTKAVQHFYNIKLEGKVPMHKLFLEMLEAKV

CC/C=C\CCOC(=O)CCCCC
not listed: [14] | [15] | [16] | [17] | [18] | [19]
inactive: all other assays above

CCCCCCOC(=O)C(C)CC (stereo not drawn)
not listed: [5] | [8] | [13] | [18] | [19]
inactive: all other assays above

CCCCCCCCCCCCCCCC[N+](C)(C)CC
active: [18] 8.95 µM | [6] 5.99 µM | [8] 9.07 µM | [17] 9.59 µM
not listed: [9] | [12] | [13] | [16]
inactive: all other assays above

CCOc1nc(F)cc2nc(S(=O)(=O)Nc3c(Cl)cccc3C(=O)OC)nn12
active: [8] 16.6 µM
not listed: [5] | [9] | [10] | [12] | [15] | [16] | [17]
inactive: all other assays above

CCc1ccc2c(c1)C(=O)c1ccccc1C2=O
active: [8] 11.6 µM | [9] 4.61 µM
not listed: [2] | [6] | [10] | [12] | [13] | [15] | [17]
inactive: all other assays above

CC(=O)C=CC1C(C)=CCC(C)C1(C)C (stereo not drawn)
not listed: [10] | [12] | [13]
inactive: all other assays above

CN1C(=O)N(C)C(O)C1O (stereo not drawn)
not listed: [10] | [17] | [18]
inactive: all other assays above

O=C1CC2CC1C1CCCC21 (stereo not drawn)
not listed: [2] | [8] | [16] | [17] | [18]
inactive: all other assays above

CCOC(=O)N1CCC(=C2c3ccc(Cl)cc3CCc3cccnc32)CC1
active: [1] 7.79 µM | [18] 3.42 µM | [6] 8.07 µM | [7] 8.84 µM | [8] 1.37 µM
not listed: [2] | [5] | [17]
inactive: all other assays above
